Test results: PubChem BioAssay AID570 (The Scripps Research Institute Molecular Screening Center, 2006)
Out of some 65,000 compounds screened, about 45 (0.07%) were called active. This excerpt belongs to a sample that is enriched for actives. A number with no mark means an inactive call.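 How the source made its calls: active means inhibition above the mean of compound-free control plate wells plus 3 SD (cut at about 14% in these data); inactive means the rest.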

These molecules were tested against Collagenase 3 (Homo sapiens) (UniProt P45452) (assay: inhibition of MMP13 collagenase activity – biochemical, FRET peptide cleavage, primary screen (AID 570;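 further: 0% = DMSO wells and 100% = wells with reference MMP-13 inhibitor after basal subtraction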)). Details: MMP-13 fTHP FRET cleavage, Mca fluorescence; at 4 µM; stronger effect = higher value.

| Structure (SMILES) | inhibition |
| --- | --- |
| COc1ccc(-n2nnc3c(=O)n(CC(=O)OCc4ccccc4)cnc32)cc1 | 1.8% |
| CN1CCN(c2cc(=O)n(-c3ccc(Cl)cc3)c(=O)[nH]2)CC1 | 0.4% |
| O=C(Nc1ccc2c(c1)OCCO2)C1CCCN(c2ncccn2)C1 (configuration not stated) | 4.5% |
| CCOC(=O)N1CCN(S(=O)(=O)c2cc(Br)cc3c2N(C(=O)C2CC2)CC3)CC1 | 3% |
| COC(=O)c1ccc(S(=O)(=O)c2ccc(C(=O)OC)s2)s1 | -1.3% |
| Cn1c(=O)c2c(nc(SCCNS(=O)(=O)c3ccccc3)n2C)n(C)c1=O | -2.9% |
| O=C1C(C=NCC2CCCO2)=C(O)c2ccccc21 (configuration not stated) | 3.3% |
| CN(C)CCOC(=O)C(c1ccccc1)C1(O)CCCC1 (configuration not stated) | 3.8% |
| CCN1C(=O)/C(=C\N2CCN(c3ccccc3)CC2)SC1=S | 3.4% |
| CCCc1nc2c3cnn(-c4cccc(Cl)c4)c3ncn2n1 | -4.1% |
| CC(C)OC(=O)c1cc(NC(=O)C2C3CCC(O3)C2C(=O)O)cc(C(=O)OC(C)C)c1 (configuration not stated) | -25.2% |
| O=C(NCCN1CCOCC1)[C@H](Cc1ccccc1)N1C(=O)c2ccccc2C1=O | 0.6% |
| COc1cccc(-n2cc3c(c2-c2ccccc2)c(=O)n(C)c(=O)n3C)c1 | -1.8% |
| CCCn1c(SCC(=O)N2CCc3ccccc32)nnc1-c1ccncc1 | -0.9% |
| CCOC(=O)CSc1nc2c(sc(=S)n2CCc2ccccc2)c(=O)n1Cc1ccco1 | 2.4% |
| CCOc1nc(-c2ccc(OC)cc2)ccc1-c1noc(-c2cc(OC)c(OC)c(OC)c2)n1 | -11.5% |
| O=C(Nc1ccc(Cl)cn1)c1cnn2cccnc12 | -1.1% |
| COc1cc2ccccc2cc1C(=O)Nc1ccc(S(=O)(=O)Nc2cc(C)on2)cc1 | -1.9% |
| CN(Cc1ccccc1)Cc1ccccc1F | 0.3% |
| CNC(=O)CSc1nnnn1-c1ccc(C)cc1C | 1.5% |
| CCOC(=O)CSc1nnc(CNC(=O)c2cccs2)n1-c1cc(OC)ccc1OC | -0.5% |

| Structure (SMILES) | inhibition |
| --- | --- |
| OCc1n[nH]c(CO)n1 | -2.9% |
| COc1ccc(N2CCN(C(=O)CSc3nnc4ncccn34)CC2)cc1 | 4.1% |
| CCN1CCN(Cc2nc3c(c(=O)n(C)c(=O)n3C)n2CC(=O)c2ccccc2)CC1 | -8.7% |
| COc1ccccc1N(CC(=O)N1CCCCC1)S(=O)(=O)c1ccccc1 | 2.1% |
| N#CC1=C(N)Oc2n[nH]c(CSc3ccccc3)c2C12C(=O)Nc1ccccc12 (configuration not stated) | 1.5% |
| CC(C)(C)n1nnnc1C(c1ccc2ncccc2c1)N1CCSCC1 (configuration not stated) | -2.5% |
| COc1ccc(-c2nnn(Cc3nc(N)nc(N4CCCCC4)n3)n2)cc1 | 7.6% |
| CCCN1CC=C2C(C#N)=C(N)C(C#N)(C#N)C(c3cc(OC)ccc3OC)C2C1 (configuration not stated) | -14.3% |
| CCOC(=O)Cn1c(SC)nc2sc3c(c2c1=O)CC(C)(C)OC3 | 1.7% |
| Cc1ccc(-c2noc(CSc3nnc(-c4ccccc4)n3C)n2)cc1 | 7.2% |
| CCOc1ccccc1C(=O)NCc1ccco1 | 3.2% |
| Cc1ccccc1NC(=O)NCc1ccco1 | 2.4% |
| CCn1cc(C(=O)N2CC=C(c3ccccc3)CC2)c(=O)c2ccc(C)nc21 | 0.8% |
| Cc1cc(C(F)(F)F)n2ncc(-c3ccccc3)c2n1 | 3.8% |
| CCc1nnc(NC(=O)c2nc3nccc(C)n3n2)s1 | 1.3% |
| COc1cccc(-c2nnc(N(C)C(=O)c3ccno3)s2)c1 | -8.4% |
| COc1ccc(OC)c(NC(=O)CCN2CCC(C)CC2)c1 | 3.7% |
| Cn1c(Cc2csc(N)n2)nnc1SC/C=C/c1ccccc1 | 6.2% |
| Cc1ccc(C(=O)CSc2nnc(Cn3nnc4ccccc43)n2C)cc1 | 7.7% |
| Cc1cccc(N2CCN(S(=O)(=O)c3ccc4c(c3)c(=O)n(C)c(=O)n4C)CC2C)c1 (configuration not stated) | 4.1% |
| Cc1ccc(-n2nc3cc(Cl)c(NC(=O)c4ccco4)cc3n2)cc1 | -66.9% |

| Structure (SMILES) | inhibition |
| --- | --- |
| COC(=O)c1ccc(NC(=O)CSc2nnc(Cc3cccn3C)n2-c2ccc(F)cc2)cc1 | -0.2% |
| CN(C)/C=C/c1c(C#N)c(=O)ncn1Cc1ccccc1 | 2.5% |
| OC(COc1cccc2ccccc12)CN1CCN(c2ccccn2)CC1 (configuration not stated) | 0.9% |
| O=C(C1CCN(S(=O)(=O)c2cccs2)CC1)N1CCCCCC1 | 6.3% |
| Cc1ccc(C(C)C)c(OCc2nnc(SCC(=O)Nc3nccs3)n2C)c1 | -0.8% |
| CCCCNC(=O)c1c[nH]c2ccc(S(=O)(=O)Nc3ccc(OCC)cc3)cc2c1=O | -4.5% |
| CCOC(=O)C1=C(C)NC(C)=C(C(=O)OCC)C1c1ccccn1 | -0.7% |
| Cc1noc(COc2ccccc2OCC(O)CNC(C)(C)C)n1 (configuration not stated) | -0.8% |
| Nc1nonc1-c1noc(-c2ccc(Br)o2)n1 | -4.4% |
| CCN1CCN(Cc2c(O)ccc3c(=O)c(-c4ccc(OC)c(OC)c4)c(C(F)(F)F)oc23)CC1 | 4.7% |
| CN(c1ccccc1)c1ccc(/C=c2\s/c(=C(/C#N)C(=O)C(C)(C)C)n(Cc3ccco3)c2=O)cc1 | 15.4% (active) |
| CCN1C(=O)/C(=C\N2CCN(c3cccc(Cl)c3)CC2)SC1=S | 4.2% |
| Cc1ccc(Cc2cncc(O)c2)cc1S(=O)(=O)O | 1.3% |
| COc1ccccc1N1CC(O)=C(c2nc3ccccc3s2)C1=N | -5.8% |
| O=C(CC1Oc2ccccc2NC1=O)NCCCN1CCN(Cc2ccccc2)CC1 (configuration not stated) | -2% |
| O=C(COc1ccccc1)N1CCc2ccccc2C1 | 1.4% |
| Cc1ccccc1CSc1nnc(-c2cccnc2)n1N | 4.9% |
| CCC(C)Sc1nnc(-c2c[nH]c3ccccc23)n1CCOC (configuration not stated) | 6.4% |
| Cc1nonc1OCCn1nnnc1N | -19.6% |
| O=C(C(NS(=O)(=O)c1cccc2nsnc12)c1ccccc1)N1CCN(c2ccccn2)CC1 (configuration not stated) | 7.2% |
